Measured values as given in PubChem BioAssay AID492998 (Southern Research Specialized Biocontainment Screening …, 2010).
Among all 2,300 compounds or so, about 550 (24%) were called active. These entries were drawn from the full list. Measured potencies and affinities stand elsewhere. Unmarked numbers belong to inactive results. The rule behind the calls is not given here.

Assay: Vero E6 cell cytotoxicity, dose response, cytotoxicity control for non-replicating M. tuberculosis project, secondary assay (AID 492998);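 note: 100% = vehicle-treated cells and 0% = background wells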
Conditions: series mostly up to 20 µM; viability: at the top concentration

Structure (SMILES) | viability [%]
Nc1ccc(C(=O)N/N=C\C=C\c2ccc([N+](=O)[O-])cc2)cc1 | 93.4
CCCOC(=O)c1cc(-c2ccc(C=O)o2)ccc1Cl | 96.6
CCCCCCCCCCn1cc(C(C)=O)c(=O)[nH]c1=O | 102
CCC(CC)COC(=O)C(C#N)c1nc2ccccc2nc1N1CCN(CC)CC1 (stereo unspecified) | 79.7
CC(CCc1ccccc1)NC(=O)COC(=O)c1cccs1 (stereo unspecified) | 99.3
COc1ccc(N2C(=O)NC(=O)/C(=C/c3ccc([N+](=O)[O-])s3)C2=O)cc1 | 84.4
O=C(NCCC1=CCCCC1)c1ccc(Br)o1 | 87.7
Cc1n[nH]c(=S)n1/N=C/c1ccc(OCc2ccc(Cl)cc2Cl)cc1 | 95
Cc1cc(-c2c(C)[nH]n(-c3ccccc3)c2=O)n[nH]1 | 79.9
O=C1CC(N2CCC(C(=O)N3CCCCC3)CC2)C(=O)N1 (stereo unspecified) | 106
CCC(=O)c1ccc(OCc2ccc(C(=O)OC)cc2)cc1 | 93.7
CCOC(=O)C1=C(c2ccccc2)NC(N)=NC1c1ccc(OCc2ccc(Cl)cc2)c(OC)c1 (stereo unspecified) | 83.5
CCOC(=O)C(=O)NC12CC3CC(CC(C3)C1)C2 | 102
COC(=O)c1cc(-c2ccc(OC)cc2)on1 | 96.7
O=C1OC(/C=C/c2ccccc2)=NC/1=C\c1cccnc1 | 101
CCC1CCC(c2nnc(-c3ccc([N+](=O)[O-])cc3)o2)CC1 (stereo unspecified) | 106

Structure (SMILES) | viability [%]
O=c1c2c([N+](=O)[O-])cc([N+](=O)[O-])cc2nc2ccccn12 | 90
O=C(OCc1cccc([N+](=O)[O-])c1)c1ccc2ccccc2n1 | 94.8
CCCNC(=O)COC(=O)c1cc2c(=O)n3ccccc3nc2s1 | 103
CN1/C(=C\C=N\NC(=O)c2cccnc2)C(C)(C)c2ccccc21 | 97.1
O=C(OCC(=O)N1CCc2ccccc2C1)c1cccc([N+](=O)[O-])c1 | 99.2
COc1cc(/C=N/NC(=O)c2ccncc2)ccc1OC(=O)c1cccc(F)c1 | 97.5
COc1ccc(NC(=O)COc2ccccc2)cc1Cl | 89.8
Clc1ccc(Cl)c(OCCCCNCc2ccccc2)c1 | 86.6
Clc1cccc(CNCCNCc2cccc(Cl)c2)c1 | 84.5
CCOC(=O)Nc1cccc(OCC(=O)Nc2ccccc2OC)c1 | 92.2
Cc1ccc(NC(=O)CCSc2nnc(Cc3ccccc3)o2)cc1 | 97.4
O=S(=O)(c1ccc(OCC2CO2)cc1)c1ccc(OCC2CO2)cc1 (stereo unspecified) | 88.2
COc1ccc(CCOC(=O)c2ccc(N)c([N+](=O)[O-])c2)cc1 | 89.5
CCCCN1C(=O)C2(NNc3ccccc3O2)c2ccccc21 (stereo unspecified) | 93.7
Cc1ccc(NC(=O)COC(=O)CCc2c[nH]c3ccccc23)cc1[N+](=O)[O-] | 106
